Experimental data reported in the supplement of paper PMC10849652.
Targets with a hit are over-represented here; the source holds about 8,800 in all. About 0.5% of all pairs of compound and target were hits. Unmarked numbers belong to inactive results.

Columns and labels:
Test in all cases: log2 fold change, soluble protein after heating vs DMSO (PISA); higher = thermal stabilisation; K562 lysate, 10 uM; active = over 0.2 and 3.5 SD of the protein, either way, in both replicates (recomputed)
nilotinib = compound: Cc1cn(-c2cc(NC(=O)c3ccc(C)c(Nc4nccc(-c5cccnc5)n4)c3)cc(C(F)(F)F)c2)cn1 [nilotinib]
Outline: (§1)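 K562 pellets were dounce-homogenised in PBS pH 7.4 with 1 mM MgCl2, and the crude extract at 1 mg/mL protein was treated with 10 μM compound for 30 min. Aliquots were heated for 3 min across 48°C-58°C, pooled, and brought to 0.5% NP-40 at 4°C; soluble protein was the supernatant after 21,000xg for 90 min. Soluble protein was quantified by TMTpro 16plex LC-MS/MS with channel sums equalised, and reported as log2 fold change in thermal stability against DMSO controls, with values from duplicates.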

[1] = compound: Cc1nc(Nc2n[nH]c3c2CN(C(=O)N[C@H](CN(C)C)c2ccccc2)C3(C)C)c2sccc2n1
Outline: as §1

dasatinib = compound: Cc1nc(Nc2ncc(C(=O)Nc3c(C)cccc3Cl)s2)cc(N2CCN(CCO)CC2)n1 [dasatinib]
Outline: as §1

[2] = compound: Cc1ncc(-c2ccnc(Nc3ccc(S(C)(=O)=O)cc3)n2)n1C(C)C
Outline: as §1

[3] = compound: Cn1cc(-c2ccc3c(c2)CCN3C(=O)Cc2cccc(C(F)(F)F)c2)c2c(N)ncnc21
Outline: as §1

quisinostat = compound: Cn1cc(CNCC2CCN(c3ncc(C(=O)NO)cn3)CC2)c2ccccc21 [quisinostat]
Outline: as §1

tipifarnib = compound: Cn1cncc1[C@@](N)(c1ccc(Cl)cc1)c1ccc2c(c1)c(-c1cccc(Cl)c1)cc(=O)n2C [tipifarnib]
Outline: as §1

[4] = compound: NC(=O)Nc1cc(-c2cccc(F)c2)sc1C(=O)N[C@H]1CCCNC1
Outline: as §1

[5] = compound: NC(=O)c1cnc(N[C@@H]2CCCC[C@@H]2N)nc1Nc1cccc(-n2nccn2)c1
Outline: as §1

[6] = compound: NC1(c2ccc(-c3nc4ccn5c(=O)[nH]nc5c4cc3-c3ccccc3)cc2)CCC1
Outline: as §1

Chain of UniProt Q96EM0 (Q96EM0 whole entry, looked up): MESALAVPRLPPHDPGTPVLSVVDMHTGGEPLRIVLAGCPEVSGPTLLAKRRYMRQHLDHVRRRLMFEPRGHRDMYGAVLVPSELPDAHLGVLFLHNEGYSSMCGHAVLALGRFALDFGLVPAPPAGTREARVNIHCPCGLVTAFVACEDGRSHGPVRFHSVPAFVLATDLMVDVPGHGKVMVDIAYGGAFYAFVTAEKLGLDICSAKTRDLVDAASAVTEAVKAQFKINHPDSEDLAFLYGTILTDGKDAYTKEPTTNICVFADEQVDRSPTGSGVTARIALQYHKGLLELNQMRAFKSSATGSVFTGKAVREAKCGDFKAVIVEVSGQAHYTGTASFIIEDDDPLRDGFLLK
Chain of UniProt O14880 (O14880 whole entry, looked up): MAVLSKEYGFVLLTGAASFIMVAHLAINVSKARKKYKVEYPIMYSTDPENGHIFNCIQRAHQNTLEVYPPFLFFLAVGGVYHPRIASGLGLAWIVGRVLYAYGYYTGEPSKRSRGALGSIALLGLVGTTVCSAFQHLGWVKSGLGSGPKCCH
Chain of UniProt Q6ZWT7 (Q6ZWT7 whole entry, looked up): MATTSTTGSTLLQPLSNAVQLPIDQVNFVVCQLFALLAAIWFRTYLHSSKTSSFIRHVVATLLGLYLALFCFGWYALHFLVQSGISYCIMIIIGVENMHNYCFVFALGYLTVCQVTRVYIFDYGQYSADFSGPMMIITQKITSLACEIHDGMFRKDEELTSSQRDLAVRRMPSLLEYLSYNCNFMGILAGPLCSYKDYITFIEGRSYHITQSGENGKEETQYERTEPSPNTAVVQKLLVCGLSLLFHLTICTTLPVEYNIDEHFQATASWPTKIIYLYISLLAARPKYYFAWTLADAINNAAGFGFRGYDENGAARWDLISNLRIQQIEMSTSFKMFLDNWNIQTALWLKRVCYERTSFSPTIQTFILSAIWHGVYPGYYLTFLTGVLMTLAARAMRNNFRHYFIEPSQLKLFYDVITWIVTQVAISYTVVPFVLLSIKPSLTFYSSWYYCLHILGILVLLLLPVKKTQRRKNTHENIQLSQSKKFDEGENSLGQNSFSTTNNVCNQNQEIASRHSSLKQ
Chain of UniProt P40692 (P40692 whole entry, looked up): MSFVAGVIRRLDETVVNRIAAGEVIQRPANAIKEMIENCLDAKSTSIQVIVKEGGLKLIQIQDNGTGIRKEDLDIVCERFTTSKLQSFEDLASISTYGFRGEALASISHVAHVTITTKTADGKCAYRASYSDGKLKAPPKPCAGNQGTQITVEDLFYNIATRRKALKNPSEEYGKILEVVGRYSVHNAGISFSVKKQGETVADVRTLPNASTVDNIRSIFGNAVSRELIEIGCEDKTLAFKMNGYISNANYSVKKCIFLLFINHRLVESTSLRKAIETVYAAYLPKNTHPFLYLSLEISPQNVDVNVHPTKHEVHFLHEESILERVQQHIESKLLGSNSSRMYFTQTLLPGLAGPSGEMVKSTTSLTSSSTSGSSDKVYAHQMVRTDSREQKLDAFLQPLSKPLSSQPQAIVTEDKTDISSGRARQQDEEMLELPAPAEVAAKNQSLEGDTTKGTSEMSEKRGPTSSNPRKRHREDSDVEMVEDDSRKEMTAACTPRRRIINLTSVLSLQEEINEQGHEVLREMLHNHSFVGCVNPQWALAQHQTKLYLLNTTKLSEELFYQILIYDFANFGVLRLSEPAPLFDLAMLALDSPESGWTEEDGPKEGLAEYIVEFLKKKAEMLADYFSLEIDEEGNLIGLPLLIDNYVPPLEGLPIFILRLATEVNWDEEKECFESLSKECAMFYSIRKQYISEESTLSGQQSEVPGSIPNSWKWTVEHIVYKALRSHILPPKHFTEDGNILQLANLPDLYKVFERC
Chain of UniProt Q16539 (Q16539 whole entry, looked up): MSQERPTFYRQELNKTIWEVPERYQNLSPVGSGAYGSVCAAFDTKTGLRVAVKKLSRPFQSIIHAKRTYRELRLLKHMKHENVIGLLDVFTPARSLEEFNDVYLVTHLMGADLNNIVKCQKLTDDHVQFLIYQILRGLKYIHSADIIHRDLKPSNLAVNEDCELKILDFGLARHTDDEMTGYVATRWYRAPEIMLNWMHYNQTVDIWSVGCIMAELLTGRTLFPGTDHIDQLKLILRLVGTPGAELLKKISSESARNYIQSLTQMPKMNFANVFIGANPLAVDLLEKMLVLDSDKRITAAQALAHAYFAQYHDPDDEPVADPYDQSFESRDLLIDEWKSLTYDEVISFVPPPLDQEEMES
Chain of UniProt Q6ZRQ5 (Q6ZRQ5 whole entry, looked up): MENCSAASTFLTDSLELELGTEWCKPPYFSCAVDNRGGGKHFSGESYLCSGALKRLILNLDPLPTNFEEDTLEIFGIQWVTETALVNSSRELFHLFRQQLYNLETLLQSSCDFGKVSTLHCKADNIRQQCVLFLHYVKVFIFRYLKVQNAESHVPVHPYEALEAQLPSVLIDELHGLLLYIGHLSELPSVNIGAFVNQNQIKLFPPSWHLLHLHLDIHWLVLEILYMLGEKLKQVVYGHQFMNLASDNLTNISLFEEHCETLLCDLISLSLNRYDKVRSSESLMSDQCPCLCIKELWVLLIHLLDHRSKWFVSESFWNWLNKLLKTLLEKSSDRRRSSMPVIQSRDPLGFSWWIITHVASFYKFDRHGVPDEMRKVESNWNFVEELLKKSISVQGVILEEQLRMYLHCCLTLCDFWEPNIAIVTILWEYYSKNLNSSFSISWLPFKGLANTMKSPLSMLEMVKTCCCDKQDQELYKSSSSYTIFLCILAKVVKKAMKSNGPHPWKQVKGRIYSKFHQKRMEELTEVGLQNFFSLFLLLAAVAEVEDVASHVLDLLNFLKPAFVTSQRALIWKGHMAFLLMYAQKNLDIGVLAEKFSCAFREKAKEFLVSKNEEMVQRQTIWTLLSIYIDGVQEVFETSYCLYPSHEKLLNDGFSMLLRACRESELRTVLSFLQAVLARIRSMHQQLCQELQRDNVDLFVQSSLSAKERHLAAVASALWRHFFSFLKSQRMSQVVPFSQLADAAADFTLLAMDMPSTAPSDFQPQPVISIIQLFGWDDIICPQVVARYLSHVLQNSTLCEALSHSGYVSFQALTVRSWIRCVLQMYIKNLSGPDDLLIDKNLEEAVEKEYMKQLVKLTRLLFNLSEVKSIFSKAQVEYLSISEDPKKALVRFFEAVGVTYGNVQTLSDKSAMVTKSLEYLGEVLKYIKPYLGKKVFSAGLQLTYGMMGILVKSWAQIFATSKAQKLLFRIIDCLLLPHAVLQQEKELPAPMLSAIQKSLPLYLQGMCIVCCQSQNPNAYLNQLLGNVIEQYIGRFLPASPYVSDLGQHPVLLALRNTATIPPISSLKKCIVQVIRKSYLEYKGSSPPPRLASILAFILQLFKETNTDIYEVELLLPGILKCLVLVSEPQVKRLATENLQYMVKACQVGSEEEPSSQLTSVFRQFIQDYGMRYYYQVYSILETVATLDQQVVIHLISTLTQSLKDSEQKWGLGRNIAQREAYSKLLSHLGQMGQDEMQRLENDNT
Chain of UniProt P28482 (P28482 whole entry, looked up): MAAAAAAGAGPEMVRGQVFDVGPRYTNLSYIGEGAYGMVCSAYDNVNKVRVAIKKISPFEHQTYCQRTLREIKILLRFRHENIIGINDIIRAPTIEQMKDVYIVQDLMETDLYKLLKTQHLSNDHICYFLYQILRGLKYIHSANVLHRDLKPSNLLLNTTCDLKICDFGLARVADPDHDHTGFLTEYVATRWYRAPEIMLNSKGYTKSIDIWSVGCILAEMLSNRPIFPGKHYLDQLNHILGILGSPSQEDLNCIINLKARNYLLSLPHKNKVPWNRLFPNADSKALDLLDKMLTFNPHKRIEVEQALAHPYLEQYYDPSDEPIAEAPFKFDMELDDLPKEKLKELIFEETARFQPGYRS
Chain of UniProt A9UHW6 (A9UHW6 whole entry, looked up): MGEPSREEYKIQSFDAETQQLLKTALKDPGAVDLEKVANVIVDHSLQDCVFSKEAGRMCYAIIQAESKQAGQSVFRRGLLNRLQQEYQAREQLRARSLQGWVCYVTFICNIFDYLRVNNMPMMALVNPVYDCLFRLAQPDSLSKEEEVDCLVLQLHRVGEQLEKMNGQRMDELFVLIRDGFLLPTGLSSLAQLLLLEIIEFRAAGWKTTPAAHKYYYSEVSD
Chain of UniProt P10620 (P10620 whole entry, looked up): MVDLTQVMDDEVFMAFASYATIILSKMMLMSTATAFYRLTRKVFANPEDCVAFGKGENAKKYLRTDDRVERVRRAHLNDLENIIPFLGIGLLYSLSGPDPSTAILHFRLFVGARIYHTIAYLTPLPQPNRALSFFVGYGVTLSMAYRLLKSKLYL
Chain of UniProt Q9H8H3 (Q9H8H3 whole entry, looked up): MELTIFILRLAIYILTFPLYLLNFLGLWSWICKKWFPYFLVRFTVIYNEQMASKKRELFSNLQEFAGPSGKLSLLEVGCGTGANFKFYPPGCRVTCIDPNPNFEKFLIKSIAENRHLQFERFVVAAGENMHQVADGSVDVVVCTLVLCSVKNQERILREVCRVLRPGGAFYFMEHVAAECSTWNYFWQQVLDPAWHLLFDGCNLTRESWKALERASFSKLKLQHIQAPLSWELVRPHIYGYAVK
Chain of UniProt Q13015 (Q13015 whole entry, looked up): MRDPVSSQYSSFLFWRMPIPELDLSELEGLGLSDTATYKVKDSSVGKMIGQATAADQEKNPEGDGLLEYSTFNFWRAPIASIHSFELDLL
Chain of UniProt Q9NZL9 (Q9NZL9 whole entry, looked up): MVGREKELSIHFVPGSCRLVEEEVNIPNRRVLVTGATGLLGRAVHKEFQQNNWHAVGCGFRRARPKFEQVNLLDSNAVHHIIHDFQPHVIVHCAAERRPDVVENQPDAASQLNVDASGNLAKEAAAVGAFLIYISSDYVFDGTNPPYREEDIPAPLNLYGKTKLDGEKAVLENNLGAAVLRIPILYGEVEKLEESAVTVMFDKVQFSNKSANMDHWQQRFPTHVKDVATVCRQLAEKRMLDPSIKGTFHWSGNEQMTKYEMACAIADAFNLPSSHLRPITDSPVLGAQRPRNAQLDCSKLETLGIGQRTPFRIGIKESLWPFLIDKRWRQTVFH

Target | log2 fold change (nilotinib) | log2 fold change [1] | log2 fold change (dasatinib) | log2 fold change [2] | log2 fold change [3] | log2 fold change (quisinostat) | log2 fold change (tipifarnib) | log2 fold change [4] | log2 fold change [5] | log2 fold change [6]
KIF2C (UniProt Q99661) | 0.013 | 0.009 | -0.021 | 0.002 | 0.028 | -0.068 | 0.003 | 0.035 | -0.01 | -0.005
MAT2B (UniProt Q9NZL9) | 0.002 | -0.014 | -0.023 | -0.024 | -0.007 | 0.021 | 0.02 | -0.005 | 0.04 | 0.009
MMS22L (UniProt Q6ZRQ5) | 0.033 | 0 | 0.026 | -0.015 | -0.007 | -0.086 | -0.013 | 0.041 | -0.03 | -0.06
KNSTRN (UniProt Q9Y448) | 0.012 | 0.03 | -0.048 | -0.071 | -0.005 | 0.165 | 0.033 | -0.02 | -0.002 | -0.01
LTN1 isoform 3 (UniProt O94822) | 0.006 | -0.007 | -0.086 | -0.009 | 0.014 | -0.023 | -0.002 | 0.044 | -0.016 | -0.027
MARK3 (UniProt P27448) | 0.013 | -0.004 | -0.186 | -0.05 | 0.014 | 0.172 | -0.072 | -0.08 | -0.029 | -0.06
L3HYPDH (UniProt Q96EM0) | 0.019 | 0.015 | 0.073 | 0.001 | -0.003 | -0.053 | -0.002 | 0.033 | 0.015 | 0.009
MIF4GD isoform 3 (UniProt A9UHW6) | -0.036 | 0.031 | 0.056 | -0.015 | 0.039 | -0.04 | 0.016 | 0.052 | -0.032 | -0.007
MAPK1 (UniProt P28482) | -0.042 | 0.205 | -0.014 | 0.091 | -0.01 | 0.07 | 0.011 | 0.01 | 0.088 | 0.003
MAP2K5 (UniProt Q13163) | 0.019 | -0.086 | -0.229 | -0.143 | 0.079 | -0.152 | -0.015 | 0.925 (active) | 0.035 | -0.048
KLHL12 isoform 2 (UniProt Q53G59) | -0.037 | -0.044 | -0.056 | 0.064 | -0.07 | 0.04 | 0.015 | 0.097 | 0.043 | 0.035
MICB, A0A140T979 | -0.044 | 0.042 | 0.024 | 0.033 | -0.055 | -0.06 | -0.025 | -0.004 | 0.491 | 0.21
MLST8 (UniProt Q9BVC4) | -0.011 | -0.006 | 0.046 | 0.079 | -0.041 | -0.058 | 0.076 | 0.043 | -0.065 | -0.067
MBOAT2 (UniProt Q6ZWT7) | -0.006 | -0.095 | -0.178 | 0.024 | -0.027 | -0.042 | 0.12 | 0.011 | 0.03 | -0.012
METTL7A (UniProt Q9H8H3) | 0.168 | 0.014 | 0.198 | -0.01 | 0.096 | -0.112 | 0.03 | -0.026 | -0.055 | -0.068
LIMK2 isoform 3 (UniProt P53671) | 0.074 | 0.06 | -0.126 | 0.07 | -0.099 | -0.003 | -0.05 | -0.066 | -0.064 | 0.008
LAS1L (UniProt Q9Y4W2) | -0.019 | 0.008 | 0.025 | 0.029 | -0.019 | -0.083 | -0.013 | 0.033 | 0.044 | -0.024
MAP4K4 isoform 3 (UniProt O95819) | -0.108 | 0.03 | -0.103 | 0.002 | 0.006 | -0.103 | 0.038 | 0.27 (active) | 0.02 | -0.032
MGST3 (UniProt O14880) | 0.024 | 0.016 | 0.029 | -0.019 | -0.062 | 0.016 | -0.014 | 0.009 | -0.013 | -0.031
MAPK14 isoform 2 (UniProt Q16539) | 0.523 | 0.041 | 0.879 (active) | 0.037 | 0.033 | -0.031 | -0.039 | -0.035 | 0.076 | -0.018
MECR (UniProt Q9BV79) | -0.085 | 0.012 | -0.03 | -0.004 | 0.02 | 0.07 | -0.009 | -0.041 | 0.02 | -0.028
KPNA2 (UniProt P52292) | -0.051 | -0.002 | -0.041 | 0.018 | 0.039 | -0.01 | -0.023 | 0.026 | 0.039 | -0.05
MLH1 (UniProt P40692) | 0 | 0.014 | -0.007 | 0.03 | 0.031 | -0.043 | 0.005 | 0.061 | 0.067 | -0.046
MRPL28 (UniProt Q13084) | 0.03 | -0.111 | -0.013 | -0.037 | 0.051 | -0.031 | 0.149 | 0.057 | 0.015 | -0.058
MGAT5 (UniProt Q09328) | 0.035 | 0.01 | -0.005 | 0.012 | 0.002 | 0.051 | -0.02 | -0.019 | 0.022 | -0.003
MGST1 (UniProt P10620) | 0.033 | -0.002 | -0.012 | -0.017 | 0.014 | -0.029 | 0.02 | 0.085 | -0.007 | -0.012
MLLT11 (UniProt Q13015) | 0.068 | 0.03 | -0.015 | -0.051 | -0.06 | -0.029 | -0.204 | 0.107 | 0.011 | 0.055
MAP1S (UniProt Q66K74) | 0.007 | -0.022 | -0.007 | -0.009 | 0.009 | -0.006 | 0.02 | 0.026 | 0 | 0
MED10 (UniProt Q9BTT4) | 0.042 | -0.012 | 0.031 | -0.021 | 0.043 | 0.04 | -0.066 | -0.082 | 0.025 | -0.045
